Where “and” joins values, the source holds several entries; their conditions need not be identical. Equal entries are not always repeated. About 2,000 (36%) of roughly 5,500 compounds were called active. Inconclusive results (about 18%) are left out. Cut-off read from the data, not from the text of the source: active = normalized growth mostly below about 0.91 (no sharp cut-off); inconclusive = no clear call, values can overlap the other calls; inactive = mostly above about 0.92. The list shows a part of the results.
Assay: chemical genetic growth profiling, strain panel (AID 1159580);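 note: tested at 20 µM; growth read once vehicle control cultures reached saturation at 30 °C; 1 = growth at the plate median or of vehicle wells; lower values mean less growth of the strain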
Conditions: S. cerevisiae deletion strains, growth OD

Measured: normalized growth

CC(C)=CCC[C@](C)(O)C1CC=C(C)CC1 (stereo partly specified)
inactive: locus YAL021C, strain ccr4, hits give low values 0.958 | locus YAL026C, strain drs2, hits give low values 0.987 | locus YAL030W, strain snc1, hits give low values 0.994 | locus YBL061C, strain skt5, hits give low values 0.98 | locus YBR009C, strain hhf1, hits give low values 0.996 | locus YBR021W, strain FUR4, hits give low values 0.966 | locus YBR023C, strain chs3, hits give low values 0.981 | locus YBR171W, strain sec66, hits give low values 0.967 | locus YBR229C, strain ROT2, hits give low values 1.02 | locus YBR231C, strain swc5, hits give low values 1 | locus YBR279W, strain paf1, hits give low values 0.99 | locus YCL011C, strain gbp2, hits give low values 0.979 | locus YCL016C, strain dcc1, hits give low values 0.992 | locus YCL029C, strain bik1, hits give low values 1 | locus YCL061C, strain MRC1, hits give low values 0.982 | locus YCL069W, strain vba3, hits give low values 0.987 | locus YCR088W, strain abp1, hits give low values 0.986 | locus YDL005C, strain med2, hits give low values 0.971 | locus YDL035C, strain GPR1, hits give low values 0.984 | locus YDL040C, strain nat1, hits give low values 1 | locus YDL074C, strain BRE1, hits give low values 0.995 | locus YDL101C, strain DUN1, hits give low values 1.02 | locus YDL134C, strain PPH21, hits give low values 1.02 | locus YDL185W, strain tfp1, hits give low values 0.987 | locus YDL192W, strain arf1, hits give low values 0.969 | locus YDR001C, strain nth1, hits give low values 0.994 | locus YDR069C, strain doa4, hits give low values 0.995 | locus YDR101C, strain arx1, hits give low values 0.976 | locus YDR137W, strain rgp1, hits give low values 0.972 | locus YDR159W, strain sac3, hits give low values 1 | locus YDR162C, strain NBP2, hits give low values 1.04 | locus YDR195W, strain ref2 1 | locus YDR297W, strain sur2, hits give low values 1.01 | locus YDR318W, strain mcm21, hits give low values 1 | locus YDR334W, strain swr1, hits give low values 0.985 | locus YDR335W, strain msn5, hits give low values 0.984 | locus YDR388W, hits give low values 1 | locus YDR392W, strain spt3, hits give low values 0.906 | locus YDR502C, strain sam2, hits give low values 0.973 | locus YEL003W, strain gim4, hits give low values 0.983 | locus YEL037C, strain rad23, hits give low values 0.978 | locus YEL061C, strain CIN8 (second series), hits give low values 0.983 | locus YEL061C, strain CIN8, hits give low values 1.02 | locus YER015W, strain faa2, hits give low values 0.987 | locus YER016W, strain bim1, hits give low values 0.987 | locus YER110C, hits give low values 0.982 | locus YER111C, strain swi4, hits give low values 0.969 | locus YER155C, strain BEM2 (second series), hits give low values 0.985 | locus YER155C, strain BEM2, hits give low values 1.02 | locus YER167W, strain BCK2, hits give low values 1.01 | locus YFR010W, strain ubp6, hits give low values 0.976 | locus YGL078C, strain dbp3, hits give low values 0.97 | locus YGL086W, strain mad1, hits give low values 0.976 | locus YGL167C, strain pmr1, hits give low values 0.982 | locus YGL173C, strain kem1, hits give low values 0.981 | locus YGL227W, strain vid30, hits give low values 0.981 | locus YGL240W, strain doc1, hits give low values 0.994 | locus YGL248W, strain PDE1, hits give low values 1.02 | locus YGL253W, strain hxk2, hits give low values 0.959 | locus YGR135W, strain pre9, hits give low values 1.01 | locus YGR252W, strain gcn5, hits give low values 0.962 | locus YHR013C, strain ard1, hits give low values 0.997 | locus YHR027C, strain rpn1, hits give low values 0.999 | locus YHR030C, strain SLT2, hits give low values 1.02 and 1 | locus YHR079C, strain IRE1 (second series), hits give low values 0.98 | locus YHR079C, strain IRE1, hits give low values 0.988 | locus YHR094C, strain hxt1, hits give low values 0.985 | locus YHR129C, strain ARP1, hits give low values 1.02 | locus YHR142W, strain chs7, hits give low values 0.953 | locus YHR200W, strain rpn10, hits give low values 1 | locus YIL066C, strain RNR3, hits give low values 1.02 | locus YIL073C, strain SPO22, hits give low values 1.02 | locus YIL125W, strain kgd1, hits give low values 0.997 | locus YIR030C, strain dcg1, hits give low values 0.991 | locus YJL092W, strain hpr5, hits give low values 0.958 | locus YJL095W, strain BCK1 (second series), hits give low values 0.976 | locus YJL095W, strain BCK1, hits give low values 1.04 and 0.993 | locus YJL115W, strain asf1, hits give low values 0.988 | locus YJL129C, strain trk1, hits give low values 0.973 | locus YJL134W, strain LCB3, hits give low values 1.01 | locus YJL154C, strain vps35, hits give low values 0.995 | locus YJL164C, strain tpk1, hits give low values 1 | locus YJL166W, strain qcr8, hits give low values 0.989 | locus YJL168C, strain set2, hits give low values 0.987 | locus YJL187C, strain SWE1 (second series), hits give low values 1.03 | locus YJL187C, strain SWE1, hits give low values 0.987

Source: PubChem BioAssay AID1159580 (chemical genetic matrix, 2015)
